The record followed here is PubChem BioAssay (NCATS).

Structures are written as SMILES. Results filed as inconclusive are left out. Entries that show only a call come without a potency. Activity calls are given as the source filed them. The call rests on the fitted dose curve; in most records, active means well fitted inhibition curve with a large enough effect; inconclusive means small, poorly fitted or top-dose-only effect; inactive means flat fitted curve, though single readings scatter.
Potency means the concentration at half of the fitted maximal effect.

Glutathione peroxidase 1 (Homo sapiens), sequence (P07203 whole entry, looked up): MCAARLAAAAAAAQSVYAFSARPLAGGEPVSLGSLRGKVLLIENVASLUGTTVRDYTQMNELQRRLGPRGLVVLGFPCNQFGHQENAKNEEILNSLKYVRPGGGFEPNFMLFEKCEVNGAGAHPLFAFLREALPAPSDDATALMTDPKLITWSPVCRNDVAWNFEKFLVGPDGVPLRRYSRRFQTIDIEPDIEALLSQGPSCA

For this test, the target named is Glutathione peroxidase 1 (Homo sapiens) (UniProt P07203). The test is described as follows: Primary qHTS Assay for Inhibitors of Recombinant Selenoprotein Glutathione Peroxidase 1 (GPX1) (AID 1845191). Further: nearly all actives have a fitted effect of over 65% in size. As to conditions: recombinant GPX1, GR-coupled NADPH fluorescence, 15 min; series mostly up to 48.8 µM. An outline of the steps:
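GR-coupled assay: compounds preincubated 30 min at room temperature with GPX1, then reaction started with CHP; final 10 nM GPX1, 1 mM GSH, 0.5 mM CHP, 0.5 mM NADPH, 100 nM GR, 0.01% BSA, pH 7.5 Tris buffer. NADPH fluorescence (340/450 nm) read at 0 and 15 min.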
On the technique in general: Quantitative high-throughput screening tests each substance at several concentrations.
On to `C=CC[N@@+]12CC[C@]34c5ccccc5N5/C=C6\C7N(/C=C(\C53)[C@@H](C[C@@H]41)/C(=C/CO)C2)c1ccccc1[C@@]71CC[N@@+]2(CC=C)C/C(=C\CO)[C@@H]6C[C@@H]12` (some centres undefined), for which the Potency result is “inactive”. The result for `CC(C)(O)CNc1ncc(-c2ccnc(Nc3ccnc(Cl)c3)n2)c(CC2CC2)n1` reads “inactive”; that for `CCCCCCCCn1cc(CC(N)=O)c2cc(-c3cccc(C)c3)ccc21`, “inactive”.

For `CCN(C(=O)CO)[C@H]1CN(C(=Nc2cccc(OC(F)F)c2)NC#N)N=C1c1ccc(Cl)c(Cl)c1`, the Potency entry is “inactive”.

With `CCn1c(-c2nc3cc(C(=O)N4CCC[C@@H](N)C4)cc(OC)c3n2C)cc2ccccc21`, the Potency result is “inactive”. The result for `OC[C@H]1O[C@@H](c2ccc(F)c(Cc3cc4ccccc4s3)c2)[C@H](O)[C@@H](O)[C@@H]1O` reads “inactive”; that for `O=C(CCCCCCSc1ccc2ccccc2c1)NO`, “inactive”; that for `O=C(O)c1ccc2nc(-c3cc(Cl)cc(Cl)c3)oc2c1`, “inactive”.

On to `COc1cccc(N2CCN(C(=O)Cn3ncc4c3-c3ccccc3OC4)CC2)c1`, for which the Potency entry was “inactive”. The result for `Oc1c(C(c2ccccc2)N2CCOCC2)sc2nc(-c3ccco3)nn12` (centres undefined) reads “inactive”; that for `COCC1=C(C(=O)O)N2C(=O)[C@@H](NC(=O)/C(=N\OC)c3csc(N)n3)[C@H]2SC1`, 18 µM (active). The result for `CCc1c(C(=O)Nc2cc(S(=O)(=O)N(CC)CC)ccc2O)[nH]c(C)c1C(C)=O` reads “inactive”; that for `CCC(Sc1nnc2c(n1)[nH]c1ccccc12)C(=O)N1c2ccccc2Sc2ccccc21` (centres undefined), “inactive”. As to `C=C(NC(=O)C(=C)NC(=O)c1csc(C2=N[C@H]3c4csc(n4)[C@H]4NC(=O)c5csc(n5)[C@H]([C@@](C)(O)[C@@H](C)O)NC(=O)[C@H]5CSC(=N5)C(=CC)NC(=O)[C@H]([C@@H](C)O)NC(=O)c5csc(n5)[C@]3(CC2)NC(=O)[C@H](C)NC(=O)C(=C)NC(=O)[C@H](C)NC(=O)[C@H](C(C)CC)N[C@@H]2C=Cc3c([C@H](C)O)cc(nc3[C@H]2O)C(=O)O[C@@H]4C)n1)C(N)=O` (some centres undefined), the Potency entry is “inactive”.
